Measured values: article PMC7862700, “An all-to-all approach to the identification of sequence-specific readers for epigenetic DNA modifications on cytosine”

Tests used:
Experiment in all cases: DAPPL (digital affinity profiling via proximity ligation, sequencing); 10 mM Tris-HCl pH 7.5, 50 mM NaCl, 1 mM DTT, 4% glycerol, room temperature, 30 min; GST-TFs on glutathione beads, 16-mer random dsDNA library, 0.1% formaldehyde crosslink after washing; high values mean tight binding
Conditions in all cases: protein: recombinant; tags: N-terminal GST; dsDNA, one strand shown
[1] = molecular target: T1, FLI1 (Homo sapiens, UniProt Q01543 1-452)
T1 sequence: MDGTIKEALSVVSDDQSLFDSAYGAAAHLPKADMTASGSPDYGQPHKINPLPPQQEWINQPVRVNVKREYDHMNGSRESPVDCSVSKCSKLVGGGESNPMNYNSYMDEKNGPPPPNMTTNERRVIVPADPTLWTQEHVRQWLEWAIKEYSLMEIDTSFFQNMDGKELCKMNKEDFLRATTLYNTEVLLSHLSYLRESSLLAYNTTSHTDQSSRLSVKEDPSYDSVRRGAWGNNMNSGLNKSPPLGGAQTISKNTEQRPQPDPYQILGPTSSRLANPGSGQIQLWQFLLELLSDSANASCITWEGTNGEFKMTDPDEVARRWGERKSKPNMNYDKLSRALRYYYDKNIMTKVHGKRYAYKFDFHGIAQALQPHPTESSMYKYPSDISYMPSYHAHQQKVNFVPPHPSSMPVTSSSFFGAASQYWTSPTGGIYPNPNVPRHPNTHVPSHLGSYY
How it was run: (§1)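 GST fusions of human transcription factors were expressed in yeast and captured with glutathione beads. Once given DNA barcodes and pooled alongside a tag-only sample, they were incubated for 30 min at room temperature with 200 nmole of a random double-stranded 16-mer DNA library in Tris/NaCl/DTT/glycerol buffer, then washed, crosslinked (0.1% formaldehyde), proximity-ligated, PCR-amplified and sequenced on an Illumina NextSeq500. The binding signal of each hexamer is its read frequency for a factor divided by its frequency for the tag-only sample.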

[2] = molecular target: T2, ELK1 (Homo sapiens, UniProt P19419 1-428)
T2 sequence: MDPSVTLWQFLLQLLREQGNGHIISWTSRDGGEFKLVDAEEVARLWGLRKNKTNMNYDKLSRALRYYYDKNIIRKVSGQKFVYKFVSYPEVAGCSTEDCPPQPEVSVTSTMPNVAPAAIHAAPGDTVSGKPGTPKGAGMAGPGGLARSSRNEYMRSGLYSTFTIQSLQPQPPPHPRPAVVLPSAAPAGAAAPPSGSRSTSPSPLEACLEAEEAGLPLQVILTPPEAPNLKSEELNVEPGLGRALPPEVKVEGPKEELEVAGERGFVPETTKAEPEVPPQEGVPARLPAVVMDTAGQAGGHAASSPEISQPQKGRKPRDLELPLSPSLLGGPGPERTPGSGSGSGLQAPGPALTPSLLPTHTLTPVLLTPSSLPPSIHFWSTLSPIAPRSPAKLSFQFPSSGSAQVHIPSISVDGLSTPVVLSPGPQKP
How it was run: as §1

[3] = molecular target: T3, GABPA (Homo sapiens, UniProt Q06546 1-454)
T3 sequence: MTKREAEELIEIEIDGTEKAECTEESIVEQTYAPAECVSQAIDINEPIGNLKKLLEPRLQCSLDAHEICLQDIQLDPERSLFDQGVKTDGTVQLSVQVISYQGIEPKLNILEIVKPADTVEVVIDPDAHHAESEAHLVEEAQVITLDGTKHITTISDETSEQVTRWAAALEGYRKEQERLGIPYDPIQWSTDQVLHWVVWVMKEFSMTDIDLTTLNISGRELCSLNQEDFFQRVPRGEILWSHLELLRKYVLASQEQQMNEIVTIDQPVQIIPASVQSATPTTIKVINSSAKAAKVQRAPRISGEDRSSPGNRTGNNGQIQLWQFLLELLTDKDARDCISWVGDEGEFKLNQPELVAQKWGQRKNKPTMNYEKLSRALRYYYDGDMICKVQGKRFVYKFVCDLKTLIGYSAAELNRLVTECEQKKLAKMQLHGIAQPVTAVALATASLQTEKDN
How it was run: as §1

[4] = molecular target: T4, ERG (Homo sapiens, UniProt P11308 1-479)
T4 sequence: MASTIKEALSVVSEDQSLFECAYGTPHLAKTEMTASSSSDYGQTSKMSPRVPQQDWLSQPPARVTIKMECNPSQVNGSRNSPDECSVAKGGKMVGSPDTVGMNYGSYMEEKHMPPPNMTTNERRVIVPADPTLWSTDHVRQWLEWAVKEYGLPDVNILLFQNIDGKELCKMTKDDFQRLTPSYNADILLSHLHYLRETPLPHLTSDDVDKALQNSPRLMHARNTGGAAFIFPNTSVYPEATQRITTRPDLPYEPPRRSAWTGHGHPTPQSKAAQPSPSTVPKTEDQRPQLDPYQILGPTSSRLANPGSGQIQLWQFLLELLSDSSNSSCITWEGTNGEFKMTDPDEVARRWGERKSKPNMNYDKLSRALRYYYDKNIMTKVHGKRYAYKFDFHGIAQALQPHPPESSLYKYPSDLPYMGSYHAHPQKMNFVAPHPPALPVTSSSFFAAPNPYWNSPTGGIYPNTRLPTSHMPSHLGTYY
How it was run: as §1

[5] = molecular target: ELF1 (Homo sapiens, UniProt P32519 1-619)
Chain of ELF1 (P32519 whole entry): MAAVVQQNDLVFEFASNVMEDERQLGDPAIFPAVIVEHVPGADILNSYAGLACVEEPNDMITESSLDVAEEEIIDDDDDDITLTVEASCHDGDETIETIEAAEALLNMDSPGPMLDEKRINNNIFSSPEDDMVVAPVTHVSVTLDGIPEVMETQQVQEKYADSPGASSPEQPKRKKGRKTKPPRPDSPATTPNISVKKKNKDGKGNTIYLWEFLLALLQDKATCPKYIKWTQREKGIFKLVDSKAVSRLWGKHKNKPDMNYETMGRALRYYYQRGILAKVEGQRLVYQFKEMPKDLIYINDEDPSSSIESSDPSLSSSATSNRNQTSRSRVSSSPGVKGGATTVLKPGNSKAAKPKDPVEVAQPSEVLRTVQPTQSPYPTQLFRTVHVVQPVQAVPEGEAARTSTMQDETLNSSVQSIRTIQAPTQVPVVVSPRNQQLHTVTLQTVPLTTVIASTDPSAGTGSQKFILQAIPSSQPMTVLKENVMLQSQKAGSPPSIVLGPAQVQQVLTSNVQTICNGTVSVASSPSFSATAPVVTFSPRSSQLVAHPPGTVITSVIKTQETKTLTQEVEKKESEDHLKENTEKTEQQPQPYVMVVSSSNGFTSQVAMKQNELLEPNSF
How it was run: as §1

[6] = molecular target: T5, EHF (Homo sapiens, UniProt Q9NZC4 1-300)
T5 sequence: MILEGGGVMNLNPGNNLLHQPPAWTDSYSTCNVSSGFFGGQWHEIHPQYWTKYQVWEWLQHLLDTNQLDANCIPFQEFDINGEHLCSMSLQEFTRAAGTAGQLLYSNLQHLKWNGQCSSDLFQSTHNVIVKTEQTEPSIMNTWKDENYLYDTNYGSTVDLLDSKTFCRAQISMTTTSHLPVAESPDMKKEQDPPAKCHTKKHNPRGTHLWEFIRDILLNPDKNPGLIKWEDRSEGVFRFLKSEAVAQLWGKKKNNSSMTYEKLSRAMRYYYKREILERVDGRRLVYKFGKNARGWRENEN
How it was run: as §1

[7] = molecular target: SPI1 (Homo sapiens, UniProt P17947 1-270)
How it was run: as §1

[8] = molecular target: SPIB (Homo sapiens, UniProt Q01892 1-262)
Chain of SPIB (Q01892 whole entry): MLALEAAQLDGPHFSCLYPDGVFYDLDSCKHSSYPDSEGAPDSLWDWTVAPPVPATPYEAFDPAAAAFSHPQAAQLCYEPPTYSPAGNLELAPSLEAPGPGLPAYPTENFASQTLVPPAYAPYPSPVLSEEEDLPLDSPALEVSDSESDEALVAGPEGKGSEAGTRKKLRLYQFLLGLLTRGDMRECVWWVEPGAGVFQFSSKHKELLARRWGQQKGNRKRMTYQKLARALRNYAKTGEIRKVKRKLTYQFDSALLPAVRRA
How it was run: as §1

[9] = molecular target: T6, ELK3 (Homo sapiens, UniProt P41970 1-407)
T6 sequence: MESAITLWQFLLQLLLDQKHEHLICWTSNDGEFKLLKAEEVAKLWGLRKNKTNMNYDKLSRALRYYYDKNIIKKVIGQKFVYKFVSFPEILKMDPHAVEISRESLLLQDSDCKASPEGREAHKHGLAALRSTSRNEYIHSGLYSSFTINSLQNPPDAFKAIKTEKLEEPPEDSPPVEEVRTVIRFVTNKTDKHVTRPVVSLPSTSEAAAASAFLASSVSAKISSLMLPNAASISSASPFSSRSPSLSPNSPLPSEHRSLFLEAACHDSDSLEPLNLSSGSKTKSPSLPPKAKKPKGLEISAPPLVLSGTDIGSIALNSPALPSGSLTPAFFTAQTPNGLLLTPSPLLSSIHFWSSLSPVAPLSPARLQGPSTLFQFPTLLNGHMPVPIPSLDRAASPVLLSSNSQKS
How it was run: as §1

Row | Sequence | binding signal [1] | binding signal [2] | binding signal [3] | binding signal [4] | binding signal [5] | binding signal [6] | binding signal [7] | binding signal [8] | binding signal [9]
1 | ACCAAC | 1.19 fold enrichment (6-mer frequency, TF over GST control) | 1.36 fold enrichment (6-mer frequency, TF over GST control) | 1.23 fold enrichment (6-mer frequency, TF over GST control) | 1.15 fold enrichment (6-mer frequency, TF over GST control) | 1.24 fold enrichment (6-mer frequency, TF over GST control) | 1.18 fold enrichment (6-mer frequency, TF over GST control) | 1.19 fold enrichment (6-mer frequency, TF over GST control) | 1.12 fold enrichment (6-mer frequency, TF over GST control) | 1.18 fold enrichment (6-mer frequency, TF over GST control)
2 | CCCTCA | 1.28 fold enrichment (6-mer frequency, TF over GST control) | 1.11 fold enrichment (6-mer frequency, TF over GST control) | 1.18 fold enrichment (6-mer frequency, TF over GST control) | 1.16 fold enrichment (6-mer frequency, TF over GST control) | 1.19 fold enrichment (6-mer frequency, TF over GST control) | 1.1 fold enrichment (6-mer frequency, TF over GST control) | 1.12 fold enrichment (6-mer frequency, TF over GST control) | 1.25 fold enrichment (6-mer frequency, TF over GST control) | 1.19 fold enrichment (6-mer frequency, TF over GST control)
3 | TATGGT | 1.38 fold enrichment (6-mer frequency, TF over GST control) | 1.3 fold enrichment (6-mer frequency, TF over GST control) | 1.32 fold enrichment (6-mer frequency, TF over GST control) | 1.22 fold enrichment (6-mer frequency, TF over GST control) | 1.37 fold enrichment (6-mer frequency, TF over GST control) | 1.39 fold enrichment (6-mer frequency, TF over GST control) | 1.28 fold enrichment (6-mer frequency, TF over GST control) | 1.3 fold enrichment (6-mer frequency, TF over GST control) | 1.17 fold enrichment (6-mer frequency, TF over GST control)
4 | AATAAC | 1.31 fold enrichment (6-mer frequency, TF over GST control) | 1.33 fold enrichment (6-mer frequency, TF over GST control) | 1.3 fold enrichment (6-mer frequency, TF over GST control) | 1.27 fold enrichment (6-mer frequency, TF over GST control) | 1.23 fold enrichment (6-mer frequency, TF over GST control) | 1.26 fold enrichment (6-mer frequency, TF over GST control) | 1.18 fold enrichment (6-mer frequency, TF over GST control) | 1.37 fold enrichment (6-mer frequency, TF over GST control) | 1.33 fold enrichment (6-mer frequency, TF over GST control)
5 | AGCCCC | 1.09 fold enrichment (6-mer frequency, TF over GST control) | 1.01 fold enrichment (6-mer frequency, TF over GST control) | 1.11 fold enrichment (6-mer frequency, TF over GST control) | 1.06 fold enrichment (6-mer frequency, TF over GST control) | 1.05 fold enrichment (6-mer frequency, TF over GST control) | 1.05 fold enrichment (6-mer frequency, TF over GST control) | 1.02 fold enrichment (6-mer frequency, TF over GST control) | 1.08 fold enrichment (6-mer frequency, TF over GST control) | 1.07 fold enrichment (6-mer frequency, TF over GST control)
6 | CAAACT | 1.18 fold enrichment (6-mer frequency, TF over GST control) | 1.14 fold enrichment (6-mer frequency, TF over GST control) | 1.21 fold enrichment (6-mer frequency, TF over GST control) | 1.12 fold enrichment (6-mer frequency, TF over GST control) | 1.17 fold enrichment (6-mer frequency, TF over GST control) | 1.15 fold enrichment (6-mer frequency, TF over GST control) | 1.12 fold enrichment (6-mer frequency, TF over GST control) | 1.14 fold enrichment (6-mer frequency, TF over GST control) | 1.23 fold enrichment (6-mer frequency, TF over GST control)
7 | ATACTT | 1.57 fold enrichment (6-mer frequency, TF over GST control) | 1.6 fold enrichment (6-mer frequency, TF over GST control) | 1.54 fold enrichment (6-mer frequency, TF over GST control) | 1.68 fold enrichment (6-mer frequency, TF over GST control) | 1.61 fold enrichment (6-mer frequency, TF over GST control) | 1.71 fold enrichment (6-mer frequency, TF over GST control) | 1.67 fold enrichment (6-mer frequency, TF over GST control) | 1.48 fold enrichment (6-mer frequency, TF over GST control) | 1.7 fold enrichment (6-mer frequency, TF over GST control)
